Reference: the supplement of paper PMC11732987, “Enantioselective OTUD7B fragment discovery through chemoproteomics screening and high-throughput optimisation” (Communications Chemistry, 2025)

Columns and labels:
Experiment in all cases: log2 ratio of Biotin-Ahx-Ub-VS probe labelling (fragment/DMSO); higher = less target engagement (more negative = stronger competition), active = hit call of the paper (q ≤ 0.05, log2 ratio ≤ -1)
Conditions in all cases: compound concentration: 200 uM; treatment time: 3 h
USP42 = biological target: T1, USP42 (UniProt Q9H9J4)
T1 sequence (whole entry): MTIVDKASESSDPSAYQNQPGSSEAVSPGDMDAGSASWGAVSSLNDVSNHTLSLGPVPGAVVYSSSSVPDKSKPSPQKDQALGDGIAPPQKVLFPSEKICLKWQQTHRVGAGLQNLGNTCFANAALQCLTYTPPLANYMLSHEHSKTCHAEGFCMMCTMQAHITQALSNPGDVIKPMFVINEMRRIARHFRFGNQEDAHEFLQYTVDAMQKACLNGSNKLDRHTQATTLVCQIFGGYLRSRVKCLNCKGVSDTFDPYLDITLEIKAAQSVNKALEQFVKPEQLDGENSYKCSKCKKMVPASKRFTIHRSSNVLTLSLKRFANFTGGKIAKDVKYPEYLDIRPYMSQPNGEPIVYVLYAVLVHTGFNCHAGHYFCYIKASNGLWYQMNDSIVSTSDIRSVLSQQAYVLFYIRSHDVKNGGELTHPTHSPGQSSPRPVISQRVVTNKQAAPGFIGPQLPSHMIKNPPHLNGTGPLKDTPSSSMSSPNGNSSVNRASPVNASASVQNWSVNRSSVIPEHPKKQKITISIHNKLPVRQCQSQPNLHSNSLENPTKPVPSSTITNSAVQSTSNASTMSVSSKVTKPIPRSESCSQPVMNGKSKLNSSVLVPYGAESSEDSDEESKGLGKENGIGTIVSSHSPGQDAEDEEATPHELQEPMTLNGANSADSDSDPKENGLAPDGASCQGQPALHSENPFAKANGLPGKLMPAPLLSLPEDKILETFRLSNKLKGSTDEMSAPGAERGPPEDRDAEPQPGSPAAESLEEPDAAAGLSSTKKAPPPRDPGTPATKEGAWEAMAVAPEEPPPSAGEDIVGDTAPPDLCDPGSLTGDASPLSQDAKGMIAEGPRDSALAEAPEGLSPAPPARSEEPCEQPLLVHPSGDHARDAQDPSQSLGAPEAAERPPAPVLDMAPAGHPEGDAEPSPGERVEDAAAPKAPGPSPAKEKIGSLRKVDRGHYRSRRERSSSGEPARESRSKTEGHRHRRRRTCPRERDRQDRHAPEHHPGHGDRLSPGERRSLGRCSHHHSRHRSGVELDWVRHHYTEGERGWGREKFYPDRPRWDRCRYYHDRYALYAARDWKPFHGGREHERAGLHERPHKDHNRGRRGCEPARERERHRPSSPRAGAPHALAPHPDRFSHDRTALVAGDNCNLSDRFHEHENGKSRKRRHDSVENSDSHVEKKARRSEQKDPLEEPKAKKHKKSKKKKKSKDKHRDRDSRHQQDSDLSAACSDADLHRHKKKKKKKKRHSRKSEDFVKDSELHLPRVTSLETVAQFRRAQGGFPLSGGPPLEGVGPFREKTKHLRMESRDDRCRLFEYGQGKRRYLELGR
Method in brief: (§1)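 Fragment (200 µM) or vehicle was incubated for 3 h with triplicate HEK293T lysate samples of 495 µg, which were then treated with Biotin-Ahx-Ub-VS at 0.5 µM final for 1 h. Labelled DUBs were enriched on NeutrAvidin, digested with LysC and trypsin, and analysed by diaPASEF LC-MS/MS. Values are average log2 fragment/vehicle ratios from an unpaired t-test on global-median-normalised Spectronaut label-free quantities, using proteins with ≥2 unique peptides.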

USP46 = USP46 (UniProt P62068)
Method in brief: as §1

USP47 = biological target: T2, USP47 (UniProt Q96K76)
T2 sequence (whole entry): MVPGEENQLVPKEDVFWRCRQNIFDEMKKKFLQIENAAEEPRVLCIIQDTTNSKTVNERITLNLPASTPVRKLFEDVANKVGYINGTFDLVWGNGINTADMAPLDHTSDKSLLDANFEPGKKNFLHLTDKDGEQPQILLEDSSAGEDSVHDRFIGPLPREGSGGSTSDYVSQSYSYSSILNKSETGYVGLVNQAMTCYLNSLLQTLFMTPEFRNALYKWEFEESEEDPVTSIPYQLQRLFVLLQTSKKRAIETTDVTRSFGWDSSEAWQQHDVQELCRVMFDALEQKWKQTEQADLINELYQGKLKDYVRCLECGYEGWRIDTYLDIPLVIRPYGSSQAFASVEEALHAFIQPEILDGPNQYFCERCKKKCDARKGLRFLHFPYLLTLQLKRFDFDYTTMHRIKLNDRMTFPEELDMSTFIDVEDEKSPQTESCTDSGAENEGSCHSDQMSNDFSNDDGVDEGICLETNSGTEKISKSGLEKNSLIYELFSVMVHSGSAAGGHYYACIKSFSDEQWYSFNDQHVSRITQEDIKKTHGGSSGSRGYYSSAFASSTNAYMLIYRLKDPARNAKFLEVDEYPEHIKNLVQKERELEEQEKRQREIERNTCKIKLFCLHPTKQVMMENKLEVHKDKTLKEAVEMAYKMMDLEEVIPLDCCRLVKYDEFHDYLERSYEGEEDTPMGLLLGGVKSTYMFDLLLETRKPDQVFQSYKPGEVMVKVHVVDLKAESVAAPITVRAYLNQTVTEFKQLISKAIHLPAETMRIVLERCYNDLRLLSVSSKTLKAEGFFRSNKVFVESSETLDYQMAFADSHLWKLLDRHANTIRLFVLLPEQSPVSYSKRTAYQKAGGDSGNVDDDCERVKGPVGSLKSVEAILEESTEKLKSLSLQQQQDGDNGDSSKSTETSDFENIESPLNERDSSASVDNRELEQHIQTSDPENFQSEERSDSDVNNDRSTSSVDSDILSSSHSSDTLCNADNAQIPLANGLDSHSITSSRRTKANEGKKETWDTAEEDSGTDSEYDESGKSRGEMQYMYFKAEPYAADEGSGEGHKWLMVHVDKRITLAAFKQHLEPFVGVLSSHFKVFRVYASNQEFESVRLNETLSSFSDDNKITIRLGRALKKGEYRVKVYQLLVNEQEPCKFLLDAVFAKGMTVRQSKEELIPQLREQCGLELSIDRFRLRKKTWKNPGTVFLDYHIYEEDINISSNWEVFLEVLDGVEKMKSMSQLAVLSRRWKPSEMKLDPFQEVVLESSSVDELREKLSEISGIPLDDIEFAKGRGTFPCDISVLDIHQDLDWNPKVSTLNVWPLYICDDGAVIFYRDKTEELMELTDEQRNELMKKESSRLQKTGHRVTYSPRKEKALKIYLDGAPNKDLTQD
Method in brief: as §1

USP48 = biological target: T3, USP48 (UniProt Q86UV5)
T3 sequence (whole entry): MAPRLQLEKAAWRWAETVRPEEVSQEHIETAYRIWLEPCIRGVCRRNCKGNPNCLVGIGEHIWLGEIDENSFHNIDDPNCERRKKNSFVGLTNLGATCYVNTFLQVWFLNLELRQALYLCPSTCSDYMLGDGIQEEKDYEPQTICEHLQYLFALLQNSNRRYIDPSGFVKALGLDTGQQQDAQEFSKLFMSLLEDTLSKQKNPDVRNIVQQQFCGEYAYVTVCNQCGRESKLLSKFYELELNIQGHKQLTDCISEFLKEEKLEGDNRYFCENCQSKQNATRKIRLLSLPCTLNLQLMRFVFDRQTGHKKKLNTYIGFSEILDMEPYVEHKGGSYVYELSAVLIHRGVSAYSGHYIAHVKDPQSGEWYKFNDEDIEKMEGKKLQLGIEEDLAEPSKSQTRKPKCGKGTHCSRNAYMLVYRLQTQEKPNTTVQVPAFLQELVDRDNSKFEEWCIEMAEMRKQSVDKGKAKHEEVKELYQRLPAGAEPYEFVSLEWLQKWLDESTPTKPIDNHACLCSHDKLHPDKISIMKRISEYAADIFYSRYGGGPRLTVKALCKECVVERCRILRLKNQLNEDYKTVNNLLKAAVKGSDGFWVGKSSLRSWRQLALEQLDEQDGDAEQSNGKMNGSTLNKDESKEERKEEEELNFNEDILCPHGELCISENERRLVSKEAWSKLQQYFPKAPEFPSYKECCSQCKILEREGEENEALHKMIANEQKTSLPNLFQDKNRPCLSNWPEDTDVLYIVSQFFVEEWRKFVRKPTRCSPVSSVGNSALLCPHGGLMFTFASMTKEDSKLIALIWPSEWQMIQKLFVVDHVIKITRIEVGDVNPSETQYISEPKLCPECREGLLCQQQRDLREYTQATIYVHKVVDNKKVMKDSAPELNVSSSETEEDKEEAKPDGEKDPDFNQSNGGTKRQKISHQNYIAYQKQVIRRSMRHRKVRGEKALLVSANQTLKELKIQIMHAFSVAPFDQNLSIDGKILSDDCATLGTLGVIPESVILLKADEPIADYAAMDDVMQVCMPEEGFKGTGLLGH
Method in brief: as §1

USP5 = biological target: T4, USP5 (UniProt P45974)
T4 sequence (whole entry): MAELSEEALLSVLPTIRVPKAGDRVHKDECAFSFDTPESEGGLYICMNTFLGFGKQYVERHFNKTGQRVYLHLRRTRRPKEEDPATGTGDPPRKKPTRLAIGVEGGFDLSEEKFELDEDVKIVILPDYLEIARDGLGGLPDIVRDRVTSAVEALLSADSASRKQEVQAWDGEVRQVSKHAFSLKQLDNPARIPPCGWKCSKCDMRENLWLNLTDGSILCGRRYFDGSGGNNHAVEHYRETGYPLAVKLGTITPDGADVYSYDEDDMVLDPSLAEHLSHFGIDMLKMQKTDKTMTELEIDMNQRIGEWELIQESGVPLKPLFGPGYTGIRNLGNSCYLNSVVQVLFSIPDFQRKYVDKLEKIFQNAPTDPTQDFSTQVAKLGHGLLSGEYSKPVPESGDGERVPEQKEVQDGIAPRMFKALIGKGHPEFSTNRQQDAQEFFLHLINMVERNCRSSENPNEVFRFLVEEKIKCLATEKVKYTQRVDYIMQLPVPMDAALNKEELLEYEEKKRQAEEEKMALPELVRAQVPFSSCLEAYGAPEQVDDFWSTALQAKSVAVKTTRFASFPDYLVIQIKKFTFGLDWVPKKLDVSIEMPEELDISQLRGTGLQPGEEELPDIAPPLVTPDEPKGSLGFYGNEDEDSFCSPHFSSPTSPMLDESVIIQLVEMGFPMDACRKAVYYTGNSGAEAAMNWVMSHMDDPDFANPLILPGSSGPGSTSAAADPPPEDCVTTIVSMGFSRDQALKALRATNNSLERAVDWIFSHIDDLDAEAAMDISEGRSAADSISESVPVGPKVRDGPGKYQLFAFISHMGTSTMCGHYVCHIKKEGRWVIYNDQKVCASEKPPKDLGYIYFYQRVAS
Method in brief: as §1

USP54 = USP54 (UniProt Q70EL1)
Method in brief: as §1

USP7 = USP7 (UniProt Q93009)
Method in brief: as §1

USP8 = biological target: T5, USP8 (UniProt P40818)
T5 sequence (whole entry): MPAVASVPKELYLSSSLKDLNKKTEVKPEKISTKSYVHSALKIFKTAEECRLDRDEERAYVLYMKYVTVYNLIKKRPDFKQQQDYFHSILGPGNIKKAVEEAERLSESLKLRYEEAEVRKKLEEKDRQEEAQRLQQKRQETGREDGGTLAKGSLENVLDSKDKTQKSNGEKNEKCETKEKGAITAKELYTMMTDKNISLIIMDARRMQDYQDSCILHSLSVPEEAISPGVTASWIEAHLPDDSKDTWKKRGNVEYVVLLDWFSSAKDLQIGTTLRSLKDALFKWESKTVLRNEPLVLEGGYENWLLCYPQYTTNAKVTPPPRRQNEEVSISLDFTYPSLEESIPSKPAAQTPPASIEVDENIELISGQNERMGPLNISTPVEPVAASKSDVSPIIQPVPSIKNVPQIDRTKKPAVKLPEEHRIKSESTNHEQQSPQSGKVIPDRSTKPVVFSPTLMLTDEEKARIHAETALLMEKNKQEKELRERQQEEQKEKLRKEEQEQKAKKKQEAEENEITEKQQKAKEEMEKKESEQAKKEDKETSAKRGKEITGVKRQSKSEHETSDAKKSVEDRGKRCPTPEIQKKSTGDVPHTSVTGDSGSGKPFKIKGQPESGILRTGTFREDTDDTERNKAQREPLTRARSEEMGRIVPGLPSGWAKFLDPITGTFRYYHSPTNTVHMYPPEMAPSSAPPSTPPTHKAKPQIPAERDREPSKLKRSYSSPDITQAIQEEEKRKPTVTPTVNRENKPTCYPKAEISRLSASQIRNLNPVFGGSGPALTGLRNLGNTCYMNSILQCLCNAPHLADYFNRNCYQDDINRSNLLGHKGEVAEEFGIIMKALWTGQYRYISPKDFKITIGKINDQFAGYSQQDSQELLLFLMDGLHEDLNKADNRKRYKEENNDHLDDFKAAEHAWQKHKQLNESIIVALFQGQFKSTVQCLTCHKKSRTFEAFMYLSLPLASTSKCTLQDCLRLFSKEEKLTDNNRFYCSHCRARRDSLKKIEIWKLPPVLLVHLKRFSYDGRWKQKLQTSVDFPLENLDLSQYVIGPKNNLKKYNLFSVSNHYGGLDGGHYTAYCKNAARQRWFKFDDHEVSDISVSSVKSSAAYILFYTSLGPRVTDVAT
Method in brief: as §1

USP9X = USP9X (UniProt Q93008)
Method in brief: as §1

UniProt O00487 = biological target: UniProt O00487
Method in brief: as §1

Measured: log2 ratio of Biotin-Ahx-Ub-VS probe labelling

Chain of UniProt O00487 (O00487 whole entry): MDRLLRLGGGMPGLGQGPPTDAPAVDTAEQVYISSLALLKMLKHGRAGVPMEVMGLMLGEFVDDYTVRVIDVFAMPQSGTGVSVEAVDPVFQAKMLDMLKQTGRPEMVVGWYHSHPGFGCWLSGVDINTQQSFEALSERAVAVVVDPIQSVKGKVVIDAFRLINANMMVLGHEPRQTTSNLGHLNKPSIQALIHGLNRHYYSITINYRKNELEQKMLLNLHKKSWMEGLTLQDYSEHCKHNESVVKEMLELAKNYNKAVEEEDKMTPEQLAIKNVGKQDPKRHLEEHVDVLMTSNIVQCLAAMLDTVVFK
Chain of USP54 (Q70EL1 whole entry): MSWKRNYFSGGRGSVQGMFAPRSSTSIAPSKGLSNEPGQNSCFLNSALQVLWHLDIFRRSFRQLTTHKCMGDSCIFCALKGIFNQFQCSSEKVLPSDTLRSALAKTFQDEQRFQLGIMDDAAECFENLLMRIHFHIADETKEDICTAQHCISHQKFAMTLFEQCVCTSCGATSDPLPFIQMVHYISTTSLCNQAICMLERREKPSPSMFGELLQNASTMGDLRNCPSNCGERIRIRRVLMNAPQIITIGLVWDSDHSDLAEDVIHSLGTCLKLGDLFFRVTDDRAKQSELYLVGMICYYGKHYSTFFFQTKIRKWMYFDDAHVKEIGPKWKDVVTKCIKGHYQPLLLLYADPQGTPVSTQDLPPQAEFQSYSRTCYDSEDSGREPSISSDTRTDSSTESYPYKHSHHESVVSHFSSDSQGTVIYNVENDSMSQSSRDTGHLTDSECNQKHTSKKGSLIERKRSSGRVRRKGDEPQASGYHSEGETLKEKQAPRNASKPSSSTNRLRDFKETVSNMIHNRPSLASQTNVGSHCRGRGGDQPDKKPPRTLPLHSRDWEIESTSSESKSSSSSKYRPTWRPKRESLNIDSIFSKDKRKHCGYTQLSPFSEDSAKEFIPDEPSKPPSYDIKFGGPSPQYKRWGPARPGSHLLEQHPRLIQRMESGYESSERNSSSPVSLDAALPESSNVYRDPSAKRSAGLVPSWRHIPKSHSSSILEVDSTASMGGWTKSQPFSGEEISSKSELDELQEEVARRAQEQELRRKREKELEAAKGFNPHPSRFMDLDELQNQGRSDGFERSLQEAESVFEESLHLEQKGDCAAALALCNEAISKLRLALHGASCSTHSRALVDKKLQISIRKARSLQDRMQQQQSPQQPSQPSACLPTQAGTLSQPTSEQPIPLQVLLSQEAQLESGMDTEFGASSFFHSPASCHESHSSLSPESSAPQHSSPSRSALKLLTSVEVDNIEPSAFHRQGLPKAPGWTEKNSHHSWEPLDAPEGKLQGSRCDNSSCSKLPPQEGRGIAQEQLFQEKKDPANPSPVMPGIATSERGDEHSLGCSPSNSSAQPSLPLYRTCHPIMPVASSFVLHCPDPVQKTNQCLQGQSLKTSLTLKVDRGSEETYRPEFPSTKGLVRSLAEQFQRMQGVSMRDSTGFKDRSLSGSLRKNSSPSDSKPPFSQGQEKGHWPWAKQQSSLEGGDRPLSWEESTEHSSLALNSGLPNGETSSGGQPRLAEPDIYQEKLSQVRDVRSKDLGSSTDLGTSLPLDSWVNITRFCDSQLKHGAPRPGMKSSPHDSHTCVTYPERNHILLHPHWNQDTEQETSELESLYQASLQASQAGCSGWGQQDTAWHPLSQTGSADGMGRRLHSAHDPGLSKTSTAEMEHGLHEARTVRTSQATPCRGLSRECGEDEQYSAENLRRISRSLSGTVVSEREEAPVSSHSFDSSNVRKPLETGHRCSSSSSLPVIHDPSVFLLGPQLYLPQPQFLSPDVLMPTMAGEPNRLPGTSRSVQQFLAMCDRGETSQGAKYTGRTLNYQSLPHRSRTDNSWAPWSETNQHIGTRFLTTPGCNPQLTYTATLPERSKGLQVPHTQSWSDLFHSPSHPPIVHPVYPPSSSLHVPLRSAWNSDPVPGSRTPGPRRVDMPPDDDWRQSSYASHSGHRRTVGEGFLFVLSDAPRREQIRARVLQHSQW
Chain of USP7 (Q93009 whole entry, looked up): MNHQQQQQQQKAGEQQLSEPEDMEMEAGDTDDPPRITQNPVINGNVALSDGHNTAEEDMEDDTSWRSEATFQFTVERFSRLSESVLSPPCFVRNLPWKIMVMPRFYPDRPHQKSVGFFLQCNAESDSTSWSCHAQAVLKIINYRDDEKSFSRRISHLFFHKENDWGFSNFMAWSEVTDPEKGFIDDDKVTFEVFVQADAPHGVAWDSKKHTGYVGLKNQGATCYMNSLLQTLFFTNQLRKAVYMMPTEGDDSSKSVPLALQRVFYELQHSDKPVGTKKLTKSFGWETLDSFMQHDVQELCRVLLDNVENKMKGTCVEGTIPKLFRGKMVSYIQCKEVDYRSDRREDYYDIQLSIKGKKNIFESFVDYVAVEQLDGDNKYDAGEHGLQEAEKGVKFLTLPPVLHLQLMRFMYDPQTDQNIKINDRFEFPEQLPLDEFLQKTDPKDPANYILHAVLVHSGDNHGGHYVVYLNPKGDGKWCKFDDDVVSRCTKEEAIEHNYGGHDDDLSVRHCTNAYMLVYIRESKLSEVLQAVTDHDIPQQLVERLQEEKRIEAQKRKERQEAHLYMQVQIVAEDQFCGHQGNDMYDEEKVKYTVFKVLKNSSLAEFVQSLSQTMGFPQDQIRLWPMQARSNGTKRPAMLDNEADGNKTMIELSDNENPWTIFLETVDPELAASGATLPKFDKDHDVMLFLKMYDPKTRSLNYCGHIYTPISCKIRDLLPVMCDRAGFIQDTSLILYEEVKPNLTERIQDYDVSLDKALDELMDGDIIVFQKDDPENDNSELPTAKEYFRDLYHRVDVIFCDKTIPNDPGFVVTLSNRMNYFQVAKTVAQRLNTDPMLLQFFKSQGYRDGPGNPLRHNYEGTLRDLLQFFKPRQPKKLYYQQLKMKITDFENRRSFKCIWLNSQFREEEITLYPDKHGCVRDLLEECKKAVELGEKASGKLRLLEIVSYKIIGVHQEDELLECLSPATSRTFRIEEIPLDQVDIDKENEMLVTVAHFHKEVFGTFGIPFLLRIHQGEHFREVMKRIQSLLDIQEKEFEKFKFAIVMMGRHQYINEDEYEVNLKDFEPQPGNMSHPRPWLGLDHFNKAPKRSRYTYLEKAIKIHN
Chain of USP46 (P62068 whole entry): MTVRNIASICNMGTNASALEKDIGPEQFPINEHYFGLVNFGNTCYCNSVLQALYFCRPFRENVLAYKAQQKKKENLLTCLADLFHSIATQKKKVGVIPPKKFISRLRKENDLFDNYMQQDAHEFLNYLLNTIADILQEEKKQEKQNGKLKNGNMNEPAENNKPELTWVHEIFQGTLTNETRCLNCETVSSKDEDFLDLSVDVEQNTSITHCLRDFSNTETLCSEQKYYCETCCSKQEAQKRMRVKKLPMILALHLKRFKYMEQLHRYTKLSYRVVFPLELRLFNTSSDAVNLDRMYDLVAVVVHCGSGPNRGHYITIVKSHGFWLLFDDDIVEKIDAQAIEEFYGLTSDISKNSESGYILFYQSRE

CN(C)S(=O)(=O)c1ccccc1CNC(=O)CCl
inactive: USP42 0.185 | USP46 0.0777 | USP47 -0.336 | USP48 -0.169 | USP5 0.419 | USP54 0.535 | USP7 -0.218 | USP8 -0.15 | USP9X -0.0424 | UniProt O00487 0.0834
